In the library only some 1.8% were active in any assay of this set; here they are far more common.
PrPC surface inh = reduces human prion protein on the cell surface; cell surface PrPC, TR-FRET read-out; P04156; inhibition, % at 13.8 µM; AID 720596; 370,000 tested, 0.43% active; in the data active means inhibition above about 24%; further: 0% = median of the test wells and 100% = reference compound wells
PfHsp40 yeast = rescue of PfHsp40-mediated yeast toxicity; S. cerevisiae expressing PfHsp40, growth rescue, ATP luminescence; AID 504582; 340,000 tested, 0.68% active; growth rescue, % at 12.5 µM; in the data active means growth rescue above about 28%, passing the limit was not always enough;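 further: yeast W303a lacking pdr1 and pdr3 grown in galactose medium; growth measured after three days at 30 °C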
SSB-PriA inh = blocks PriA binding to SSB C-terminal tail; inhibition, % at 33 µM; AID 1272365; AlphaScreen SSBct-PriA binding, biotinylated peptide; 430,000 tested, 0.6% active; in the data active means inhibition mostly above about 37%, no sharp cut-off; inactive means mostly below about 20%;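 further: plate controls were negative control peptide for no effect and reference peptide for full effect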
MazEF act = increases E. coli MazEF RNase cleavage of RNA | AID 504720 | 350,000 tested, 0.32% active | P0AE70 | FAM/BHQ RNA-DNA oligo cleavage fluorescence, 5 h | activation, % at 20 µM; in the data active means activation above about 50%
Target sequence (P0AE70 whole entry, looked up): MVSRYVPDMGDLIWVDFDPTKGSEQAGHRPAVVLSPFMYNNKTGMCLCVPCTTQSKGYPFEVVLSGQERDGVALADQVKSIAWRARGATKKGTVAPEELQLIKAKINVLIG
PrP UTR inh = suppresses PrP 5' UTR mRNA reporter expression; cell-based PrP 5' UTR mRNA reporter, plate reader; inhibition, % (no concentration beside the values); 340,000 tested, 0.35% active; AID 488862; in the data active means inhibition above about 52%; further: 0 = median of the neutral control wells
* hit, by the source's call; x = no result shown; + = active, no number; ! = not confirmed by another sample.

SMILES	PrPC surface inh	PfHsp40 yeast	SSB-PriA inh	MazEF act	PrP UTR inh
CCN1CCN(Cc2ccc(O)c3ncccc23)CC1	x	x	123.0*	x	x
O=C(Nc1nnc(C2CCCO2)o1)c1cccc(Oc2ccccc2)c1 (stereo not given)	x	x	74.0*	x	x
CC(c1ccccc1)c1nnc(NC(=O)c2ccc3c(c2)OCO3)s1 (stereo not given)	-0.1	-0.3	-12.9	0.5	-26.7
Cc1ccc2c(C)c3ccc4ccccc4c3c[n+]2c1	-34.4	368.1*	6.9	-6.1	-19.0
CCCCCc1ccc(OCCCC[n+]2ccc(C)cc2)c(CCCCC)c1	16.7	0.2	15.8	-8.7	-2.6
COc1cc2c(c(OC)c1OC)-c1ccc(OC)c(=O)cc1C(NC(C)=O)CC2 (stereo not given)	1.8	-1.4	6.1	2.5	63.4*
Cc1ccc(C(C)C)cc1NC(=O)Nc1ccc([N+](=O)[O-])cc1	5.8	150.7*	-7.8	13.4	-9.1
COCC(=O)Oc1c(S(=O)(=O)c2ccc(C)cc2)c(C)nn1C(C)(C)C	19.2	0.6	-7.5	3.6	7.2
CN(C)S(=O)(=O)c1ccc(C(=O)NCc2ccccn2)cc1	10.3	-0.8	-9.9	-7.3	-47.6
CCCN1CCCc2cc(CCNS(=O)(=O)c3ccc(Cl)s3)ccc21	x	x	+!	x	x
CC(Sc1nc(N)cc(N)n1)C(=O)NCC1CCCO1 (stereo not given)	3.5	-0.4	-2.5	2.4	-9.7
CNC(=O)CS(=O)(=O)C1CCN(C(=O)CCc2ccc(OC)c(OC)c2OC)CC1	x	x	3.0	x	x
CC(C)(C)OC(=O)N1CCC(c2cc(-c3cccs3)n[nH]2)CC1	10.3	5.6	-4.0	0.0	-20.4
CCN(CC)S(=O)(=O)c1ccc(NC(=O)Nc2cccc(C(F)(F)F)c2)cc1	42.8*	-1.9	-4.7	3.1	-25.1
Cc1ccc(S(=O)(=O)Nc2ccc3nc(-c4cccn4C)[nH]c3c2)cc1	4.0	2.8	87.5*	5.7	-21.6
CCCCn1c(N)c(N(Cc2ccccc2OC)C(=O)CN2C(=O)NC(C)(c3ccccc3)C2=O)c(=O)[nH]c1=O (stereo not given)	1.9	0.2	-8.8	2.1	-8.5
O=C(O)/C=C/C(=O)Nc1ccc(OC(F)(F)F)cc1Br	-0.8	-0.1	0.1	2.6	-38.9
O=C1NC[C@@H](Cc2cccc3ccccc23)N(CCc2cc(C(F)(F)F)cc(C(F)(F)F)c2)C1=O	-6.8	43.7*	-6.6	-5.8	-10.6
CSCCC(NS(=O)(=O)c1ccc(C)cc1)C(=O)N1CCCCCCC1 (stereo not given)	-5.7	-1.8	10.9	-1.3	-17.3
CNc1ccc2oc(C[C@H]3O[C@@]4(CC[C@H]3C)O[C@H]([C@H](C)C(=O)c3ccc[nH]3)[C@H](C)C[C@H]4C)nc2c1C(=O)O	-5.3	142.8*	-3.0	3.3	5.6
c1ccc(CN2CN=C(Nc3nc4ccccc4s3)NC2)cc1	2.3	-0.7	-8.0	55.5*	-17.5
CC(C)(C)c1ccc(OCCNC(=O)c2ncn[nH]2)cc1	2.4	2.1	56.6*	1.9	-5.0
Cc1ccc(Cn2c(SCC(=O)NCC3CCCO3)nc3ccsc3c2=O)cc1 (stereo not given)	-3.8	3.0	-1.9	-12.9	-5.3
CC(C)Nc1nc(-c2ccccc2)nnc1-c1ccccc1	-5.7	0.5	-3.6	6.3	-22.6
CC(CC(=O)Nc1ccccn1)=NNC(=O)c1ccccc1O	x	x	-5.2	x	x
SMILES	PrPC surface inh	PfHsp40 yeast	SSB-PriA inh	MazEF act	PrP UTR inh
Cc1ccc(OC(=O)COc2ccccc2C)c(-n2nc3ccccc3n2)c1	0.8	0.1	-42.7	-4.5	-73.9
CCN(CC)c1ccc(/C=C2\C(=O)c3ccc(C(=O)O)cc3C2=O)cc1	-6.6	-0.3	0.2	52.1*	-49.8
CC(=O)C1C(c2ccncc2)NC(=O)NC1(O)C(F)(F)F (stereo not given)	x	-0.4	-9.1	-0.2	-12.6
O=c1[nH]c(NN=Cc2ccc3c(c2)OCO3)nc2ccccc12	x	x	-1.8	x	x
CCN1C(=O)/C(=C/c2ccc3c(c2)CCN3CCCCl)C(=O)NC1=S	-2.2	0.2	-21.1	3.6	-30.7
COc1ccc(Nc2nc3c(C)cccn3c(=O)c2C=NCc2ccccc2)cc1	-0.9	-0.2	2.7	-8.2	-1.7
Cc1cc(Nc2cccc(F)c2)n2c(n1)nc1ccccc12	4.6	-1.2	2.4	57.5*	-23.5
C=CCOC(=O)c1[nH]c2c(c1C)C(=O)CC(c1ccco1)C2 (stereo not given)	x	x	-6.4	-2.3	x
CNC(=O)COC(=O)CNC(=O)c1cc(Cl)cc([N+](=O)[O-])c1	-18.5	-0.3	-1.6	6.5	46.5
CCCCN(Cc1ccccc1)c1ncnc2nc[nH]c12	x	-0.7	11.0	-7.4	-45.9
C=C(CCC(=O)c1ccccc1)C(=O)c1ccccc1	-1.1	0.1	10.2	0.6	-21.7
Nc1ccc(-c2ccccc2)cc1	6.4	-0.7	-6.8	-0.9	-21.3
CCC(ONc1ccccc1C(F)(F)F)(C(=O)NN(C)C)c1ccccc1 (stereo not given)	3.7	54.1*	3.5	2.0	2.3
NC(=O)c1cc([N+](=O)[O-])ccc1Nc1ccccc1	-25.9	48.3*	-1.9	-12.8	-8.3
CC1(C)Cc2c(sc3nc4n(-c5ccccc5)c(=O)c(CCC(=O)O)nn4c(=O)c23)CO1	3.2	-0.1	-0.4	13.6	-9.5
CC1=CC(=C2C(=O)c3ccccc3C2=O)C=C(C)N1Cc1ccco1	-13.1	0.3	35.8	7.5	-69.3
O=C(NCCC(c1ccccc1)c1ccccc1)C(=O)Nc1ccncc1	x	x	47.0*	x	x
CCn1c(=O)c(C(=O)CN2c3ccccc3CC2C)c(N)n(Cc2ccccc2)c1=O (stereo not given)	-3.6	-0.1	39.5*	1.8	1.1
O=C(C1CCCO1)N1CCN(c2ccc(-n3cccc3)nn2)CC1 (stereo not given)	x	x	-22.0	x	x
COc1cccc(N=Cc2c(O)n(-c3cccc(C)n3)c(=O)c3ccccc23)c1	-17.1	1.4	7.1	-2.1	-37.0
N#Cc1c2ccc(O)cc2n2ccccc12	-7.3	55.2*	-20.8	11.0	-6.6
CCCCN1C(C)=CC(=C2C(=O)c3ccccc3C2=O)C=C1C	-10.6	0.3	0.9	8.2	8.7
COc1cnc(SCCC(F)=C(F)F)[nH]c1=O	-4.7	-0.6	5.5	-6.5	-14.1
CCNc1sc(C(=O)c2cccs2)c(N)c1-c1nc2ccccc2s1	-11.9	0.7	54.8*	6.1	-14.8
O=C(O)CC1S/C(=N\N=C2CCCCCC2)N(c2ccccc2)C1=O (stereo not given)	-1.2	-0.6	x	0.8	-12.3
SMILES	PrPC surface inh	PfHsp40 yeast	SSB-PriA inh	MazEF act	PrP UTR inh
Cc1cc(C(=O)COC(=O)c2ccc(NC(=O)CC#N)cc2)c(C)n1CCc1ccc(F)cc1	-3.8	-0.1	-8.9	-26.8	-32.4
O=C(c1n[nH]nc1-c1ccccc1)N1CCc2ccccc21	x	x	-11.0	x	x
O=C(CSc1cccc2cccnc12)Nc1cccc([N+](=O)[O-])c1	x	x	88.0*	x	x
COc1cccc(NC(=O)CSc2cccc3cccnc23)c1	x	x	21.5	x	x
CCCCCc1ccc(OCCCC[n+]2ccccc2)c(CCCCC)c1	x	134.9*	-0.9	10.8	-13.5
O=C(NCCOc1ccc(-c2ccccn2)nn1)[C@H]1CC(=O)N(c2cccc(Br)c2)C1	x	x	100.0*	x	x
CN(C)c1ccc(N=Cc2nc(-c3ccccc3)oc2OC(=O)c2ccccc2)cc1	-3.0	-1.6	-1.9	353.6*	-87.5
Cc1ccc(C(=O)N2CCN(c3ccccc3Cl)CC2)cc1[N+](=O)[O-]	4.6	110.7*	3.8	5.8	-28.2
